Measurements reported in PubChem BioAssay.
Records with an inconclusive call do not appear. Active and inactive are the calls of the source.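 Rule for the calls, unless noted: active = inhibition above the screen-wide mean plus 3 SD, about 51%; inactive = the rest.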

Experiments:
[1] = yeast TOR pathway RPL19A-GFP modulators, primary screen, cell-based, S. cerevisiae, multiplex flow cytometry (AID 1862; in the data active = percent of DMSO control GFP below about 86%;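 note: lower values mimic rapamycin by blocking the RPL19A rise seen in DMSO cells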); conditions: S. cerevisiae RPL19A-GFP strain, flow cytometry fluorescence, 3 h; at 10 µM; stronger effect = lower value
[2] = modulators of MEP2-GFP levels in yeast, primary screen, S. cerevisiae, multiplex flow cytometry (AID 1867;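 active = GFP response, as percent of the DMSO control, above the screen-wide mean plus 3 SD, about 139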;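 note: median GFP channel fluorescence of barcode-gated MEP2-GFP cells measured by flow cytometry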); conditions: S. cerevisiae MEP2-GFP strain, 3 h, at 10 µM, stronger effect = higher value, 100% means same as DMSO wells
[3] = modulators of CIT2-GFP expression in yeast, primary screen, S. cerevisiae, GFP fusion, multiplex flow cytometry (AID 1870;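 active = percent response above a set limit, the screen-wide mean plus 3 SD, cut at about 130% in these data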;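 note: barcoded CIT2-GFP strain pooled with four other GFP strains with rapamycin as positive control; median GFP fluorescence per well over plate mean of DMSO wells so 100% = DMSO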); conditions: 3 h, at 10 µM, stronger effect = higher value
[4] = modulators of LAP4-GFP expression in yeast, primary screen, S. cerevisiae, multiplex flow cytometry (AID 1873;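 active = GFP signal, as percent of the solvent control, above the screen mean plus 3 SD, about 149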); conditions: 3 h, at 10 µM, stronger effect = higher value
[5] = modulators of AGP1-GFP expression in yeast TOR pathway, primary screen, cell-based, multiplex flow cytometry, S. cerevisiae (AID 1887;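 active = GFP signal above the screen-wide mean plus 3 SD, that is over about 124.5% of the solvent control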;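 note: AGP1-GFP fusion strain of S. cerevisiae within a five-strain barcoded multiplex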); conditions: 3 h, at 10 µM, stronger effect = higher value
[6] = inhibitors of CD8+ T cell-vesicle binding, pilot screen, LFA-1/ICAM-1 modulator project, MLPCN validation set, flow cytometry (AID 2523;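 active = response below a set limit, under 55% cells CD8-positive and vesicle-bound, and CD8 cells' 90th-percentile brightness under 279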;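 for vesicle binding response: mean PE anti-B7-1 fluorescence of CD8+ cells relative to row control; 100% = QL9-loaded vesicles with DMSO vehicle in the same plate row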); conditions: 2C mouse CD8+ T cells, at 7 µM, stronger effect = lower value; double positive events: measured here: CD8+/vesicle+ event percentage
[7] = target: Integrin beta-1 (Homo sapiens) + Integrin alpha-4 (Homo sapiens) (UniProt P13612+P05556); assay: inhibition of HUTS-21 binding to VLA-4, pilot screen, VLA-4 allosteric modulator project, U937 cells, HUTS-21 mAb, flow cytometry, validation set (AID 2674;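 active = inhibition above 50%, about 3 SD of the validation set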;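 note: antibody binding induced by the VLA-4 ligand LDV present at three times its Kd; 0% = LDV ligand with antibody and no compound and 100% = antibody without LDV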); conditions: HUTS-21 LIBS mAb binding, at 6.7 µM, stronger effect = higher value, binding induced by LDV ligand
[8] = superoxide lowering in aged yeast cells, pilot screen, validation compound set (AID 2706;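 active = superoxide response below 65% of plate, a cut near 3 SD across the whole screen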;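 note: yeast exposed to compound for one week at 30 degrees C before staining; 100% = mean of all compound wells on the same plate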); conditions: S. cerevisiae aging, superoxide DHE fluorescence; at 10 µM, stronger effect = lower value
[9] = target: Beta-adrenergic receptor kinase 1 (Homo sapiens) (UniProt P25098); assay: GRK2 binders displacing RNA aptamer, biochemical, validation, human GRK2, bead flow cytometry (AID 488806;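 active = aptamer binding inhibition above 30%, about 3 SD of noise from non-fluorescent compounds; inactive = inhibition at or below 30%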); conditions: bead-bound GRK2, FAM-aptamer displacement, at 10 µM, stronger effect = higher value
[10] = target: AP-2 complex subunit beta (Homo sapiens) (UniProt P63010); assay: inhibitors of arrestin peptide binding to AP2, pilot screen, biochemical, validation set, GST-AP2 beads, flow cytometry (AID 504541;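 active = inhibition above 54%, about 3 SD of non-fluorescent compounds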;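 note: AP2 carries R879A mutation and is captured from E. coli lysate; bead-bound FITC arrestin peptide fluorescence measuring arrestin peptide binding to AP2; 0% = DMSO wells and 100% = excess unlabeled arrestin peptide control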); conditions: FITC arrestin peptide, at 10 µM, stronger effect = higher value, AP2 beta2 appendage fragment, R879A mutant
[11] = yeast V-ATPase proton transport modulators, S. cerevisiae, pHLuorin, HTS validation (AID 504600; in the data active = response above about 15%;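 note: plate controls were DMSO for no effect and reference compound for full effect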); conditions: S. cerevisiae pHLuorin cytosolic pH, at 10 µM, stronger effect = higher value
[12] = system: anti-desmoglein-3 scFv antibody binding to human DSG3; assay: inhibitors of anti-DSG3 scFv binding to DSG3, pilot screen, biochemical, validation compound set, bead-based, flow cytometry (AID 588368;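 active = binding below the plate cutoff, the plate median minus 3 SD, with a reading above zero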;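 note: signal is the median channel fluorescence of bead-bound GFP antibody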); conditions: Protein G beads, DSG3-Fc, scFv-GFP binding, at 10 µM, stronger effect = lower value
[13] = inhibitors of fungal efflux pumps CDR1, CDR2, MDR1, pilot screen, validation compound set, multiplex, phenotypic (AID 588506;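 active = efflux inhibition above 0.42, the validation set average plus 4 SD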;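 note: Nile Red retained in cells so higher fluorescence means more efflux inhibition; 0 = negative control wells and 1 = enniatin B 25 µM full block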); conditions: S. cerevisiae pump-expressing triplex, Nile Red efflux flow cytometry; at 10 µM; stronger effect = higher value; the pumps come from Candida albicans
[14] = target: ATP-binding cassette sub-family B member 6 (Homo sapiens) (UniProt Q9NP58); assay: ABCB6 transporter inhibitors, pilot screen, K562-ABCB6 cells, flow cytometry, validation set (AID 588550); conditions: K562-ABCB6 porphyrin accumulation, 1 h, at 10 µM, stronger effect = higher value;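 note: 0% = DMSO wells and 100% = benzethonium chloride 70 µM positive control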
[15] = promoters of myeloid differentiation in arrested cells, primary screen, cell-based, GFP/MAC1 double positive, flow cytometry, validation set (AID 588685;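 active = differentiation response of at least 50%, scaled between solvent and reference control, from cells with both markers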;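 note: compound exposure lasts four days before antibody staining and flow analysis; 0% = DMSO wells and 100% = 5 µM fulvestrant positive control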); conditions: ER-HoxA9 marrow cells, stronger effect = higher value, normalized: vehicle 0, fulvestrant 100

Sequence of ATP-binding cassette sub-family B member 6 (Homo sapiens) (Q9NP58 whole entry, looked up): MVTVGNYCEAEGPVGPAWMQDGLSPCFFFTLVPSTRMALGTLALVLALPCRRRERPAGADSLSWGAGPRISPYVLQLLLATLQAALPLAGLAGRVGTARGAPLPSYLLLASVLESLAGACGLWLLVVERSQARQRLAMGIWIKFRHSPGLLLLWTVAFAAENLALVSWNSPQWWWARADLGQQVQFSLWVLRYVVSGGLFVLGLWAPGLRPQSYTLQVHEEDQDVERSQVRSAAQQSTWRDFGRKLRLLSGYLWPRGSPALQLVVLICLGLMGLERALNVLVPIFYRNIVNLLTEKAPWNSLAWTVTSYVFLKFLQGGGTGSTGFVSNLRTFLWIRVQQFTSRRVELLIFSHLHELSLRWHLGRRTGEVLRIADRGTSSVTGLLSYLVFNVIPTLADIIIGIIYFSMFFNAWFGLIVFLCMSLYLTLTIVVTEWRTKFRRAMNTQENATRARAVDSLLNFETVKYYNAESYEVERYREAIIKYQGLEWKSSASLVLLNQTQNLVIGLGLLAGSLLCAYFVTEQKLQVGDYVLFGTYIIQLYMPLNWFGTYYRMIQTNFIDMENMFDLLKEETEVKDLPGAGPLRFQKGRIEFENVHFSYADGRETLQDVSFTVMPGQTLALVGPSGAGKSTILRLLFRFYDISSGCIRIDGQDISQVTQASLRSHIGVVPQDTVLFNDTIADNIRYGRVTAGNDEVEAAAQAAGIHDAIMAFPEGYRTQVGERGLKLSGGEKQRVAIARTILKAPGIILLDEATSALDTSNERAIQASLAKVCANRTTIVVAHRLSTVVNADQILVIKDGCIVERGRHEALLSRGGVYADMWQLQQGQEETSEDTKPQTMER
Sequence of AP-2 complex subunit beta (Homo sapiens) (P63010 whole entry, looked up, the tested form may be a part, one chain of several): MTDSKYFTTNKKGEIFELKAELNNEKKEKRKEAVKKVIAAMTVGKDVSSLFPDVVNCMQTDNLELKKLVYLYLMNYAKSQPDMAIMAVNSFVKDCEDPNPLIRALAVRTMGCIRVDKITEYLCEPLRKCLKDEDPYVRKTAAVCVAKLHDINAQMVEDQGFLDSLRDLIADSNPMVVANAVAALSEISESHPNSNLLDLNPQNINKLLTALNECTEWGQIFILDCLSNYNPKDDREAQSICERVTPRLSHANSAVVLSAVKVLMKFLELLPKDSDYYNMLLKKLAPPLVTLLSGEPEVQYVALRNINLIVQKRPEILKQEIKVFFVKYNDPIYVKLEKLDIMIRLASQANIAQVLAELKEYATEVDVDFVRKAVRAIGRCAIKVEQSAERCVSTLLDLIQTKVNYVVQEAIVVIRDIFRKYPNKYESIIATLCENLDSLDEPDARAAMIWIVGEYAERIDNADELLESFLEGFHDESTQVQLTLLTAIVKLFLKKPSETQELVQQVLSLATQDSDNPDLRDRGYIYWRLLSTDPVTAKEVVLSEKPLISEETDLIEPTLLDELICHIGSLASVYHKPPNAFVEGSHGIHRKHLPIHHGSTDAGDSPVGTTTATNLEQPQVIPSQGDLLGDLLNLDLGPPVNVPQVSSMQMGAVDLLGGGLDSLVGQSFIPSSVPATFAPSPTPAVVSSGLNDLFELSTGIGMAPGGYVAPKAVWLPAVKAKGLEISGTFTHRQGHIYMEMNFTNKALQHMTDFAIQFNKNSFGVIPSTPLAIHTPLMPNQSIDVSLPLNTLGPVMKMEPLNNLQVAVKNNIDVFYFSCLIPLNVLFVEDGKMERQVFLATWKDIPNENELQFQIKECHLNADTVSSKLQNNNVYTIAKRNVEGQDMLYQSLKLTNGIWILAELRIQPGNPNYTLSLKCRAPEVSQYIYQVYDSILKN
Sequence of Beta-adrenergic receptor kinase 1 (Homo sapiens) (P25098 whole entry, looked up): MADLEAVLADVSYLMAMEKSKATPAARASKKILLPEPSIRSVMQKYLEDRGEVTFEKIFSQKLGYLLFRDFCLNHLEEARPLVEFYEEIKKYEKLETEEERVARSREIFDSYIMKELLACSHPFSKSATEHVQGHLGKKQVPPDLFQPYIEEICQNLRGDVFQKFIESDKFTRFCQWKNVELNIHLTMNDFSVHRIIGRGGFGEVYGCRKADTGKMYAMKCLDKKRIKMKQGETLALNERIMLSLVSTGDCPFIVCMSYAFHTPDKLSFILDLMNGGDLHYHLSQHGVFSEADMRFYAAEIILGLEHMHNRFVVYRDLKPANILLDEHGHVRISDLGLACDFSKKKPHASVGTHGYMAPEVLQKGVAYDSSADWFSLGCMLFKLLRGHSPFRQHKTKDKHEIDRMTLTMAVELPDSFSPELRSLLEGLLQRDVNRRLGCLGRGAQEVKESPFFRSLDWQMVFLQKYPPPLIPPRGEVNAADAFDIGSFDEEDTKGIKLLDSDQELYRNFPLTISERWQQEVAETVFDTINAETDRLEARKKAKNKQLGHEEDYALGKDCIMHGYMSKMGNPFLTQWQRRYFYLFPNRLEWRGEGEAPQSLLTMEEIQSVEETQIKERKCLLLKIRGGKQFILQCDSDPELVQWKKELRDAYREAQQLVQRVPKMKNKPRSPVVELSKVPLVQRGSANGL
Sequence of Integrin beta-1 (Homo sapiens) + Integrin alpha-4 (Homo sapiens) (P05556 whole entry, looked up): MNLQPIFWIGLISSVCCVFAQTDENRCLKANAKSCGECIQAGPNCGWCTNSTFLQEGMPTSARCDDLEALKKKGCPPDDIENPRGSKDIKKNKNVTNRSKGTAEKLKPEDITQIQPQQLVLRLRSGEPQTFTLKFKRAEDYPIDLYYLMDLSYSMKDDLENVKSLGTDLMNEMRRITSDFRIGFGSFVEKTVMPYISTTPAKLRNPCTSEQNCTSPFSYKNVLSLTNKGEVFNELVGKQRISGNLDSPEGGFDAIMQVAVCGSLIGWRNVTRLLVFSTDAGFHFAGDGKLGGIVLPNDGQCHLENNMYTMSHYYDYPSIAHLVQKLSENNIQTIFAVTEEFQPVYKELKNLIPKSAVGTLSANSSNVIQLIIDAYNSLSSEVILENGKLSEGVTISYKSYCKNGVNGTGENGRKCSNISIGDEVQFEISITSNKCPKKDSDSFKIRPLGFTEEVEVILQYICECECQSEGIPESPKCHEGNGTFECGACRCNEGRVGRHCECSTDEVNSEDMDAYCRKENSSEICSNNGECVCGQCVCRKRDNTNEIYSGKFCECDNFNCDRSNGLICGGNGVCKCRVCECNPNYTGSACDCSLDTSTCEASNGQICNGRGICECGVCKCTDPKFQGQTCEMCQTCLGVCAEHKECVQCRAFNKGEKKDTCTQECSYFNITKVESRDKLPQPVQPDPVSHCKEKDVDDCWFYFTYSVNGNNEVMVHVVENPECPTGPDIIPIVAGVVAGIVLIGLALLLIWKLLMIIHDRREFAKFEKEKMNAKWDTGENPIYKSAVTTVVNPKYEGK
Sequence of Integrin beta-1 (Homo sapiens) + Integrin alpha-4 (Homo sapiens) (P13612 whole entry, looked up): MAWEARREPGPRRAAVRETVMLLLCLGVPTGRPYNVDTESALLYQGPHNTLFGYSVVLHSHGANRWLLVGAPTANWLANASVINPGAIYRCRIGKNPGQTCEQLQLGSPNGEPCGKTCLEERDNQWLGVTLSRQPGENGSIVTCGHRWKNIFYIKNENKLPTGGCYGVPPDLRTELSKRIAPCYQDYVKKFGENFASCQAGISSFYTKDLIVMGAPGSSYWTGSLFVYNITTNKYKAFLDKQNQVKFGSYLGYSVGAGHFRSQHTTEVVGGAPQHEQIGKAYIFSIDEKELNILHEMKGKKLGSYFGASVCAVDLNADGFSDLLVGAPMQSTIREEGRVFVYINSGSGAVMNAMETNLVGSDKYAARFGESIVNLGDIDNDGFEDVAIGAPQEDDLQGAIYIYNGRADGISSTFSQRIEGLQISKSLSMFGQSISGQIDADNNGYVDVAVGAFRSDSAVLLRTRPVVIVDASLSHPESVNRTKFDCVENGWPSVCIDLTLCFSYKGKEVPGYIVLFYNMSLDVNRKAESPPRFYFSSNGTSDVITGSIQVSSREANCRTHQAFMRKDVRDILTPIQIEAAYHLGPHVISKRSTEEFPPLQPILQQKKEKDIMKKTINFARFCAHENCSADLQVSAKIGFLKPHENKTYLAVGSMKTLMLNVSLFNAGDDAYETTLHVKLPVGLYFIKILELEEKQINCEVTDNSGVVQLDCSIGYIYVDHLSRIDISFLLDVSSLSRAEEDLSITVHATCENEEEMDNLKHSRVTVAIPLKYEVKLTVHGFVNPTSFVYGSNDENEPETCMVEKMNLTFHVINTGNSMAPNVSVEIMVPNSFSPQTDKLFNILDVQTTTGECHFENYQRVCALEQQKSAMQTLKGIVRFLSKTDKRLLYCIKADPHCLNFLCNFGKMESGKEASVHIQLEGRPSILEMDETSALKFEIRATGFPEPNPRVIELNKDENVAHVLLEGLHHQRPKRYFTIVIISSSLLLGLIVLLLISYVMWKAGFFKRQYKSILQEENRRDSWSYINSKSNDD

| SMILES | percent of DMSO control GFP [1] | GFP response vs DMSO [2] | percent response of DMSO control [3] | GFP response vs DMSO [4] | GFP response, % of DMSO [5] | double positive events [6] | vesicle binding response [6] | inhibition [7] | superoxide response (% of plate) [8] | aptamer binding inhibition [9] | inhibition [10] | response [11] | binding (% of control) [12] | efflux inhibition (fraction of control) [13] | inhibition [14] | differentiation response [15] |
| --- | --- | --- | --- | --- | --- | --- | --- | --- | --- | --- | --- | --- | --- | --- | --- | --- |
| CCOC(=O)Nc1ccc2c(c1)N(C(=O)CCN1CCOCC1)c1ccccc1S2 | 107% (inactive) | 102% (inactive) | 109% (inactive) | 92.3% (inactive) | 109% (inactive) | 48.8% | 120% (inactive) | -8.64% (inactive) | 106% (inactive) | 0% (inactive) | 9.79% (inactive) | -2.72% (inactive) | 97.3% (inactive) | -0.43 (inactive) | 8% (inactive) | -8.27% (inactive) |
| O=C(O)c1cccnc1 | 103% (inactive) | 105% (inactive) | 96.9% (inactive) | 101% (inactive) | 105% (inactive) | 54.3% | 137% (inactive) | 13.8% (inactive) | 94.8% (inactive) | 4% (inactive) | -4.36% (inactive) | 4.12% (inactive) | 101% (inactive) | 0.29 (inactive) | 16% (inactive) | 20.8% (inactive) |
| O=C(COc1ccccc1)N1CCN(c2ccccc2)CC1 | 102% (inactive) | 104% (inactive) | 103% (inactive) | 100% (inactive) | 97.8% (inactive) | 53.2% | 176% (inactive) | -3.97% (inactive) | 94% (inactive) | 2% (inactive) | 5.07% (inactive) | -1.27% (inactive) | 97.8% (inactive) | 0.25 (inactive) | 6% (inactive) | 9.49% (inactive) |
| CN1CCC(OC(c2ccccc2)c2ccccc2)CC1 | 104% (inactive) | 105% (inactive) | 104% (inactive) | 105% (inactive) | 104% (inactive) | 66.3% | 186% (inactive) | 7.22% (inactive) | 95.8% (inactive) | 3% (inactive) | -2.62% (inactive) | 1.48% (inactive) | 102% (inactive) | 0.03 (inactive) | 9% (inactive) | 4.64% (inactive) |
| CC(=O)NC1C(OCCOc2ccc(Cl)cc2Cl)OC(COC(C)=O)C(OC(C)=O)C1OC(C)=O (stereo not given) | 103% (inactive) | 102% (inactive) | 108% (inactive) | 91.3% (inactive) | 94.5% (inactive) | 55.1% | 168% (inactive) | 16.6% (inactive) | 108% (inactive) | 3% (inactive) | 8.3% (inactive) | -6.83% (inactive) | 101% (inactive) | -0.2 (inactive) | 9% (inactive) | 20.8% (inactive) |
| CN1CCC(=C2c3ccccc3C=Cc3ccccc32)CC1 | 98.8% (inactive) | 99.9% (inactive) | 105% (inactive) | 104% (inactive) | 99.7% (inactive) | 62.8% | 194% (inactive) | 13.8% (inactive) | 88.8% (inactive) | -3% (inactive) | 24.3% (inactive) | -5.41% (inactive) | 97.2% (inactive) | -0.09 (inactive) | 8% (inactive) | -29.3% (inactive) |
| O=C(O)CC(O)C(=O)O (stereo not given) | 101% (inactive) | 106% (inactive) | 103% (inactive) | 104% (inactive) | 99.6% (inactive) | 62.1% | 146% (inactive) | 10.9% (inactive) | 95.8% (inactive) | 3% (inactive) | 1.04% (inactive) | -1.46% (inactive) | 99.3% (inactive) | 0.1 (inactive) | 14% (inactive) | 1.41% (inactive) |
| CC(C)(C)[C@]1(O)CCN2C[C@H]3c4ccccc4CCc4cccc(c43)[C@@H]2C1 | 106% (inactive) | 97.9% (inactive) | 112% (inactive) | 102% (inactive) | 107% (inactive) | 35.9% | 134% (inactive) | -20.8% (inactive) | 95.1% (inactive) | -4% (inactive) | -19.5% (inactive) | 1.63% (inactive) | 106% (inactive) | -0.2 (inactive) | 6% (inactive) | 20.8% (inactive) |
| N#Cc1c2c(c(-c3ccccc3)[nH]c1=O)CCCC2 | 102% (inactive) | 98.9% (inactive) | 103% (inactive) | 85.3% (inactive) | 100% (inactive) | 56.8% | 158% (inactive) | -7.7% (inactive) | 94% (inactive) | 3% (inactive) | -4.92% (inactive) | -1.34% (inactive) | 98.8% (inactive) | -0.05 (inactive) | 5% (inactive) | -22.8% (inactive) |
| CN(CCc1cnn(C)c1)Cc1nc(CC2CC2)no1 | 101% (inactive) | 101% (inactive) | 110% (inactive) | 105% (inactive) | 105% (inactive) | 58.1% | 194% (inactive) | -11.4% (inactive) | 106% (inactive) | 2% (inactive) | 23.6% (inactive) | -2.33% (inactive) | 104% (inactive) | -0.16 (inactive) | 8% (inactive) | -9.89% (inactive) |
| Cc1cc(OC(C(=O)O)c2ccccc2)c2c(C)c(Cc3ccccc3)c(=O)oc2c1 (stereo not given) | 103% (inactive) | 98.9% (inactive) | 97.9% (inactive) | 100% (inactive) | 95.1% (inactive) | 54.5% | 160% (inactive) | -3.04% (inactive) | 115% (inactive) | 2% (inactive) | 1.35% (inactive) | 5.52% (inactive) | 95.4% (inactive) | -0.05 (inactive) | 7% (inactive) | -3.43% (inactive) |
| Cc1oc2cc(O)ccc2c(=O)c1Oc1ccccc1Br | 96.9% (inactive) | 108% (inactive) | 93% (inactive) | 102% (inactive) | 98.1% (inactive) | 54.8% | 172% (inactive) | -12.4% (inactive) | 101% (inactive) | 6% (inactive) | 4.89% (inactive) | 1.47% (inactive) | 102% (inactive) | -0.31 (inactive) | 9% (inactive) | -13.1% (inactive) |
| COc1cc(=O)n(C)c2ccccc12 | 93.5% (inactive) | 99.9% (inactive) | 97.9% (inactive) | 90.3% (inactive) | 93.7% (inactive) | 54.6% | 136% (inactive) | 7.22% (inactive) | 103% (inactive) | 3% (inactive) | 28% (inactive) | 3.71% (inactive) | 96.9% (inactive) | 0.33 (inactive) | 3% (inactive) | -1.82% (inactive) |
| c1cc2c(cc1C1CCCCC1)c1c3n2CCN=C3CCC1 | 98.1% (inactive) | 107% (inactive) | 99.8% (inactive) | 99.4% (inactive) | 93.1% (inactive) | 57.1% | 224% (inactive) | -9.57% (inactive) | 98.8% (inactive) | -9% (inactive) | -7.03% (inactive) | -0.63% (inactive) | 114% (inactive) | 0.03 (inactive) | -1% (inactive) | -9.89% (inactive) |
| CCc1cc(=O)oc2cc(C)c(CN3CCCC(C)C3)c(O)c12 (stereo not given) | 102% (inactive) | 103% (inactive) | 103% (inactive) | 84.3% (inactive) | 94.9% (inactive) | 52.2% | 161% (inactive) | -5.84% (inactive) | 105% (inactive) | 2% (inactive) | 26.7% (inactive) | -0.18% (inactive) | 73.4% (inactive) | 0.18 (inactive) | 5% (inactive) | -18% (inactive) |
| O=C(CCN1CCC(c2ccccc2)C1)c1ccc2c(c1)OCCO2 (stereo not given) | 102% (inactive) | 134% (inactive) | 103% (inactive) | 104% (inactive) | 102% (inactive) | 47.2% | 140% (inactive) | 13.8% (inactive) | 94% (inactive) | 5% (inactive) | -9.51% (inactive) | 2.78% (inactive) | 103% (inactive) | -0.31 (inactive) | 6% (inactive) | -5.05% (inactive) |
| COc1cccc(OCc2cc(C3Nc4ccccc4C(=O)N3Cc3ccco3)ccc2OC)c1 (stereo not given) | 106% (inactive) | 99.9% (inactive) | 104% (inactive) | 92.3% (inactive) | 88.9% (inactive) | 53.2% | 127% (inactive) | 3.49% (inactive) | 99.1% (inactive) | 4% (inactive) | -4.8% (inactive) | 0% (inactive) | 96.5% (inactive) | 0.03 (inactive) | 3% (inactive) | -9.89% (inactive) |
| Cc1ccc2c(c1)OC(=O)CC2c1ccccc1 (stereo not given) | 100% (inactive) | 104% (inactive) | 96.9% (inactive) | 102% (inactive) | 99.6% (inactive) | 58% | 168% (inactive) | 12.8% (inactive) | 111% (inactive) | 5% (inactive) | 31.1% (inactive) | -9.91% (inactive) | 95.6% (inactive) | 0.06 (inactive) | 0% (inactive) | -11.5% (inactive) |
| Cc1ccc(C(CC(=O)NCc2ccco2)c2ccc(OC(C)C)cc2)cc1 (stereo not given) | 99.8% (inactive) | 106% (inactive) | 96.9% (inactive) | 103% (inactive) | 96.9% (inactive) | 60.4% | 165% (inactive) | -138% (inactive) | 103% (inactive) | 2% (inactive) | 37.9% (inactive) | -2.51% (inactive) | 97.7% (inactive) | 0.67 (active) | 12% (inactive) | -6.66% (inactive) |
| COC(=O)c1ccccc1OCCOCCOc1cccc2ccc(C)nc12 | 106% (inactive) | 103% (inactive) | 99.8% (inactive) | 90.3% (inactive) | 100% (inactive) | 49.8% | 145% (inactive) | 14.7% (inactive) | 116% (inactive) | 2% (inactive) | -2.13% (inactive) | 4.14% (inactive) | 103% (inactive) | -0.05 (inactive) | 9% (inactive) | -13.1% (inactive) |
